The structures appear in SMILES notation. Inconclusive results are not listed. Where a call stands in place of a potency, no number is given. Active and inactive are the calls of the source. Calls follow the shape of the dose curve; as a rule, active = well fitted inhibition curve with a large enough effect; inconclusive = small, poorly fitted or top-dose-only effect; inactive = no such curve, though single readings can be large or run the other way.
Potency is read from the fitted curve at half-maximal effect.

The experiment can be described thus: Acumen qHTS Assay for Inhibitors of the mTORC1 Signaling Pathway in WT MEF Cells: Hit Validation. Also: nearly all actives have a fitted effect of over 60% in size. To be noted: Acumen imaging; series mostly up to 37.3 µM. The essentials: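 Read-out is immunofluorescent phospho-rpS6 (Ser235/236) normalised to PI-stained cell number, reported as % active cells using a 7.5 nM rapamycin threshold. Cells: WT or Tsc2-/-, p53-/- MEFs, compound-exposed 24 h at 37C; PI count also tracks viability.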
(In general: Quantitative high-throughput screening tests each substance at several concentrations.)
Consider `CCn1c(=O)sc2cc(NS(=O)(=O)c3ccc(F)c(C)c3)ccc21`, for which the Potency result was “inactive”.

As to `CCN(Cc1nc(-c2ccc(OC)cc2)oc1C)S(=O)(=O)c1ccc(Cl)cc1`, the Potency result was “inactive”.

As for `Cc1cccc(OCc2ccc(-c3nc(C#N)c(NCCN(C)C)o3)o2)c1`, the Potency entry was “inactive”.

With `Cc1cccc(Oc2coc3cc(OCC(=O)NC4CCCCC4)ccc3c2=O)c1`, the Potency entry is “inactive”.

Regarding `COc1cc(-c2ccno2)ccc1S(=O)(=O)N1CCN(c2cc(C)ccc2C)CC1`, the Potency entry is “inactive”.

Turning to `COc1cc(OC)c(NS(=O)(=O)c2ccc3c(c2)CCCN3C(C)=O)cc1Cl`, the Potency result is “inactive”.

Turning to `Cc1nn(C(C)C(=O)NC2CCCCC2)c(=O)c2c1sc1ccccc12` (stereo not given), the Potency result is “inactive”.

Turning to `Cc1ccc(C)c(N2CCN(CCCNC(=O)c3nnc(Cc4ccc(F)cc4Cl)o3)CC2)c1`, the Potency entry was “inactive”.

Regarding `CCOc1cc(-c2nnc(SCC(=O)NCc3ccccc3)nc2-c2ccc(OC)c(OCC)c2)ccc1OC`, the Potency was 0.927 µM (active).

As for `CCOc1ccc(NC(=O)N(Cc2c[nH]c3ccccc23)C2CCCCCC2)cc1`, the Potency result was “inactive”.

Consider `Cc1ccc(-c2noc(CCC(=O)N(C)c3ccccc3F)n2)cc1`, for which the Potency entry is “inactive”.

Consider `Cc1cc(C)c2oc(-c3cccc(NC(=O)COc4ccc([N+](=O)[O-])cc4)c3)nc2c1`, for which the Potency entry is “inactive”.

`Cc1cc(OCC(=O)Nc2cc(-c3nc4ccccc4[nH]3)ccc2C)ccc1Cl`: the Potency result was “inactive”.

Consider `COCc1oc2ccc(NS(=O)(=O)c3ccc(C)cc3)cc2c1C(=O)OC`, for which the Potency was 5.85 µM (active).

Regarding `C=C(C)CSc1nc(-c2ccccc2)cc(-c2ccc(OC)cc2)c1C#N`, the Potency result was “inactive”.

Consider `CCN1CCOC(=O)C1CC(=O)Nc1cc(C)ccc1OC` (stereo not given), for which the Potency was 16.5 µM (active).

In the case of `Cc1ccccc1CN1C(=O)C(O)(CC(=O)c2cccc(Br)c2)c2ccccc21` (stereo not given), the Potency entry is “inactive”.

On to `COc1ccccc1C1C=C(c2ccc(Cl)cc2)Nc2nc(-c3ccc(Cl)cc3)nn21` (stereo not given), for which the Potency entry was “inactive”.

For `C=CCc1c(C)nc2nc(SCC(=O)Nc3ccc(C)c(C)c3)nn2c1C`, the Potency was 1.17 µM (active).

Turning to `CCC(=O)C1=C(c2ccc(F)cc2)N(C(=O)CC)n2cnnc2S1`, the Potency entry was “inactive”.

With `CCc1ccc(CNc2ncc(-c3cccc(OC)c3)n2C)cc1`, the Potency entry was “inactive”.

As to `COC(=O)c1ccccc1NC(=O)Cn1c(=O)n(-c2ccc(C)cc2)c(=O)c2ccccc21`, the Potency entry was “inactive”.

On to `CCOC(=O)c1c(NC(=O)c2ccc(S(=O)(=O)N(CCOC)CCOC)cc2)sc2c1CC(C)(C)NC2(C)C`, for which the Potency was 3.29 µM (active).

As for `COc1ccccc1-c1noc(CSc2nc3ccc(C)cc3[nH]2)n1`, the Potency entry was “inactive”.

Take `COc1ccc(-c2nc(S(=O)(=O)c3ccc(Cl)cc3)c(N3CCCCCC3)o2)cc1`: the Potency entry is “inactive”.

Consider `O=C(NCC(c1cccs1)S(=O)(=O)c1cccs1)c1ccccc1` (stereo not given), for which the Potency entry was “inactive”.

Regarding `CCc1ccc(NC(=O)C2CCCN(S(=O)(=O)c3c(C)noc3/C=C/N(C)C)C2)cc1` (stereo not given), the Potency was 2.07 µM (active).

As to `CCc1nnc(NC(=O)c2nc(S(=O)(=O)Cc3cccc(C)c3)ncc2Cl)s1`, the Potency is 5.21 µM (active).

Turning to `Cc1ccc2sc(N(CCCN(C)C)C(=O)c3ccco3)nc2c1C`, the Potency result was “inactive”.

On to `COC(=O)c1ccccc1NC(=O)CSc1n[nH]c(CC(C)C)n1`, for which the Potency result was “inactive”.

With `Cn1nnnc1SCCCNCc1ccccc1OCc1ccc(Cl)cc1`, the Potency entry is “inactive”.

In the case of `Cc1cc(NCc2ccc(Cl)cc2)n2cnnc2n1`, the Potency entry is “inactive”.

Consider `CCOc1ccc(CCNC(=O)CCc2c(C)nc3cc(-c4ccccc4OC)nn3c2C)cc1`, for which the Potency result was “inactive”.

Turning to `COc1ccc2nc(NC(=O)c3nc(S(=O)(=O)Cc4ccccc4F)ncc3Cl)sc2c1`, the Potency was 13.1 µM (active).

`NS(=O)(=O)c1cc(C(=O)O)c(NCc2ccco2)cc1Cl`: the Potency result was “inactive”.

For the compound `CCNC(=O)c1c(NC(=O)c2nc(S(=O)(=O)CC)ncc2Cl)sc2c1CCCC2`, the Potency is 0.585 µM (active).

In the case of `O=C(CCCn1c(=O)c2ccccc2n(Cc2cccc(Cl)c2)c1=O)NCCc1ccc(Cl)cc1`, the Potency entry is “inactive”.

Consider `CCOc1ccccc1NC(=O)CN1C(=O)C(=O)c2ccccc21`, for which the Potency entry is “inactive”.

Take `CC(C)OCCCn1c(=O)c2ccccc2n2c(-c3ccc(F)cc3)nnc12`: the Potency result is “inactive”.

As for `COc1ccc(-c2noc(CSc3nc(N)cc(=O)[nH]3)n2)cc1`, the Potency entry is “inactive”.
